Test [1] in a line: Nuclear factor erythroid 2-related factor 2/antioxidant responsive element (Nrf2/ARE) small molecule agonists: qHTS cell viability counter screen in human keratinocytes (AID 1919968; active = well fitted curve in the direction sought with a large enough effect in the repeat runs; an effect the other way counts as inactive or inconclusive; also: nearly all actives have a fitted effect of over 55% in size; also: potency is read from the fitted curve at half-maximal effect). A digest of the protocol:
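Cells of the KeratinoSens line were plated at 1,500 per well and left for 5 h before compound transfer from DMSO stocks. After a 23 h incubation (37 C, 5% CO2), CellTiter-Fluor was added. Signal was taken as fluorescence intensity 1 h later.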

Test [2] concerns the target Gonadotropin-releasing hormone receptor (Homo sapiens) (UniProt P30968). Nature of the test: Human gonadotropin-releasing hormone receptor (GnRHR) small molecule agonists, calcium flux assay in GnRHR-HEK293 cells (AID 1920063). Also: nearly all actives have a fitted effect of over 35% in size. A digest of the protocol: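 Compounds dissolved in DMSO are pin-transferred onto dye-loaded GnRHR-HEK293 cells, which were seeded 18 h before at 37 C/5% CO2. Calcium signal is read as fluorescence intensity at 1 s intervals for 3 min.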
In general terms: Calcium flux is commonly read through the fluorescence of an indicator in the cells.

In test [3] the target is KiSS-1 receptor (Homo sapiens) (UniProt Q969F8). The experiment in a line: Human kisspeptin (KISS1R) small molecule agonists, calcium flux assay in KISS1R-HEK293 cells (AID 1920064; active = well fitted curve in the direction sought with a large enough effect in the repeat runs; an effect the other way counts as inactive or inconclusive). The essentials:
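Cell line: HEK293, stable human KISS1R. Dye loading 1 h at 37 C after 18 h culture. Read: kinetic fluorescence, 480/540 nm, 3 min at 1 s intervals.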

The nature of test [4]: p53 small molecule agonists, cell-based qHTS assay with human liver microsomes (AID 1963577).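 Also: p53 response element beta-lactamase reporter cells with liver microsomes plus NADPH.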 A digest of the protocol: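 Steps: plate p53RE-bla cells, incubate 5 h at 37 C; add compound in DMSO; add microsomes (0.5 mg/mL final) and NADPH (0.5 mg/mL final); incubate 16 h at 37 C; add LiveBLAzer, 2 h RT; read fluorescence.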
Background: qHTS replaces the single test concentration by a dilution series.

Test [5] is described as follows: p53 small molecule agonists, cell-based qHTS assay with rat liver microsomes (AID 1963578). A digest of the protocol: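 Metabolic activation is supplied by rat liver microsomes with NADPH (each 0.5 mg/mL final). p53RE-bla cells incubate with compound 16 h at 37 C; reporter activity is measured by LiveBLAzer fluorescence.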
Test [6] is described as follows: p53 small molecule agonists, cell-based qHTS assay with human liver microsomes: qHTS cell viability counter screen (AID 1963579). Also: nearly all actives have a fitted effect of over 45% in size. A digest of the protocol:
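After the 460/530 nm beta-lactamase read, CellTiter-Glo was added to the same wells and luminescence measured after 30 min at room temperature, giving viability of p53RE-bla cells treated 16 h with compounds plus microsomes and NADPH.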

A short description of test [7]: p53 small molecule agonists, cell-based qHTS assay with rat liver microsomes: qHTS cell viability counter screen (AID 1963580). Also: nearly all actives have a fitted effect of over 45% in size. The essentials:
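Cytotoxicity counter screen: intracellular ATP read by CellTiter-Glo luminescence in the p53 reporter wells. HCT-116 p53RE-bla cells were treated for 16 h at 37 C alongside rat liver microsomes and NADPH, each 0.5 mg/mL final.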

Test [8] is described as follows: p53 small molecule agonists, cell-based qHTS assay: qHTS cell viability counter screen (AID 1963581). Also: nearly all actives have a fitted effect of over 45% in size. A digest of the protocol: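 ATP content measured by luminescence in HCT-116 p53RE-bla cells treated 16 h at 37 C, same wells as the reporter screen.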
Test [9] can be described thus: p53 small molecule agonists, cell-based qHTS assay (AID 1963582; active = well fitted activation curve with a large enough effect in the signal ratio in the repeat runs, not every such curve was filed as active; the % refers to the signal ratio; also: potency is read from the fitted curve at half-maximal effect). The essentials:
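16 h compound exposure (37 C) of p53 response element–bla cells, preceded by 5 h recovery at 37 C/5% CO2; read-out via LiveBLAzer B/G FRET substrate, 2 h RT, fluorescence intensity.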

Test [10] addresses 5-hydroxytryptamine receptor 2A (Homo sapiens) (UniProt P28223). The experiment in a line: 5-hydroxytryptamine receptor 2A (HTR2A) small molecule antagonists, cell-based qHTS assay (AID 1963586). Also: nearly all actives have a fitted effect of over 45% in size. A digest of the protocol: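 CHO cells stably expressing human HTR2A were plated for 18 h at 37 C, then loaded with calcium dye for 1 h. Compounds were preincubated 5 min at room temperature before DOI (4 nM solution) was added. Kinetic fluorescence was read for 3 min.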

For test [11] the target is unchanged. The experiment in a line: 5-hydroxytryptamine receptor 2A (HTR2A) small molecule agonists, cell-based qHTS assay (AID 1963587). Also: nearly all actives have a fitted effect of over 30% in size. The essentials: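 Kinetic calcium-flux fluorescence (2 min, 1 sec intervals) after compound addition in agonist mode. HTR2A-CHO cells were cultured 18 h, then dye-loaded 1 h at 37 C.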
For test [12], the target named is Muscarinic acetylcholine receptor M1 (Homo sapiens) (UniProt P11229). The experiment in a line: Cholinergic receptor muscarinic 1 (CHRM1) small molecule antagonists, cell-based qHTS assay (AID 1963588). Also: nearly all actives have a fitted effect of over 40% in size. A digest of the protocol: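 Compounds were tested at 15 concentrations in three independent runs. Dye-loaded CHRM1-CHO cells were exposed 5 min at room temperature before stimulation by acetylcholine added at 50nM. Intracellular calcium was read kinetically on FDSS for 3 min.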

Test [13] has the same target. The experiment in a line: Cholinergic receptor muscarinic 1 (CHRM1) small molecule agonists, cell-based qHTS assay (AID 1963589). Also: nearly all actives have a fitted effect of over 35% in size. A digest of the protocol:
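Homogeneous fluorescence calcium flux, agonist mode. Human M1-expressing CHO cells; compound dosed at 15 concentrations, three independent runs; signal sampled every 1 sec.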

A short description of test [14]: cAMP Responsive Elements (CRE) small molecule antagonists, cell-based qHTS assay (AID 1963591; active = well fitted inhibition curve with a large enough effect in the signal ratio in the repeat runs, not every such curve was filed as active; the % refers to the signal ratio). The essentials: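 First, CRE-bla HEK293T cells settled 18 h at 37 C. Next, compound and 0.25 uM final NKH477 were applied for 3 h. Last, LiveBLAzer B/G substrate was loaded for 2 h at room temperature.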
For test [15], the target named is Beta-2 adrenergic receptor (Homo sapiens) (UniProt P07550). The experiment in a line: Adrenergic beta2 receptor (ADRB2) small molecule antagonists, cell-based qHTS assay (AID 1963592). Also: series mostly up to about 92 µM; nearly all actives have a fitted effect of over 50% in size. The essentials:
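Assay format: CHO-ADRB2 cells, 18-20hr seeding at 37C/5% CO2, then compound plus 1nM isoproterenol agonist mix for 0.5hr RT. Homogeneous time-resolved fluorescence cAMP detection after 1hr, expressed as 665/615 nm ratio.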

Test [16] has the same target. Nature of the test: Adrenergic beta2 receptor (ADRB2) small molecule agonists, cell-based qHTS assay (AID 1963593).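 Also: CHO cells stably overexpressing human ADRB2.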 A digest of the protocol: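 CHO cells stably over-expressing ADRB2 were plated overnight at 37C, then dosed with compounds plus a stimulation mix containing 100uM IBMX and 25uM Ro-20-1724 for 0.5hr at room temperature. cAMP was measured by HTRF competition, 1hr.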

Test [17] addresses D(2) dopamine receptor (Homo sapiens) (UniProt P14416). The experiment in a line: Dopamine D2 receptor (DRD2) small molecule agonists, cell-based qHTS assay (AID 1963594). Also: nearly all actives have a fitted effect of over 35% in size. A digest of the protocol: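 cAMP accumulation in DRD2-HEK293 cells measured by HTRF after 1 h detection; compounds added 10 min before NKH477 (200nM […]) forskolin-analogue stimulation, 30 min at room temperature, with Ro20-1724 present at 0.1 mM final.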

Test [18] in a line: G protein-coupled receptor (GPCR) small molecule agonists, calcium flux assay: HEK293 wild type cell line counter screen (AID 1920065). A digest of the protocol: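 Tox21 10K compounds, 15 concentrations each in triplicate, pin-transferred in DMSO onto dye-loaded cells; kinetic read at 480/540 nm for 3 min, 1 s intervals.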
Test [19] can be described thus: cAMP Responsive Elements (CRE) small molecule agonists, cell-based qHTS assay (AID 1963590). A digest of the protocol:
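HEK 293T cells stably bearing CRE-bla were plated at 2,000 cells per well and rested 18 h. Compounds, positive controls or DMSO were added for 3 h at 37 C. LiveBLAzer B/G substrate was then loaded for 2 h at room temperature.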

The target of test [20] is D(2) dopamine receptor (Homo sapiens) (UniProt P14416). The experiment in a line: Dopamine D2 receptor (DRD2) small molecule antagonists, cell-based qHTS assay (AID 1963595; active = well fitted inhibition curve with a large enough effect in the signal ratio in the repeat runs, with a control signal flat; the % refers to the signal ratio). The essentials: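 HEK293 cells stably expressing DRD2, preincubated with 0.1 mM Ro20-1724 and compounds 10 min, were stimulated with 200 nM NKH477 plus 12 nM quinpirole for 30 min at room temperature; cAMP measured by HTRF (665/620 nm).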

This note sets out measurements from PubChem BioAssay (Tox21).

Results filed as inconclusive are left out. Calls of active or inactive are those of the source. Unless noted, calls follow the shape of the full dose curve.

5-hydroxytryptamine receptor 2A (Homo sapiens), sequence (P28223 whole entry, looked up): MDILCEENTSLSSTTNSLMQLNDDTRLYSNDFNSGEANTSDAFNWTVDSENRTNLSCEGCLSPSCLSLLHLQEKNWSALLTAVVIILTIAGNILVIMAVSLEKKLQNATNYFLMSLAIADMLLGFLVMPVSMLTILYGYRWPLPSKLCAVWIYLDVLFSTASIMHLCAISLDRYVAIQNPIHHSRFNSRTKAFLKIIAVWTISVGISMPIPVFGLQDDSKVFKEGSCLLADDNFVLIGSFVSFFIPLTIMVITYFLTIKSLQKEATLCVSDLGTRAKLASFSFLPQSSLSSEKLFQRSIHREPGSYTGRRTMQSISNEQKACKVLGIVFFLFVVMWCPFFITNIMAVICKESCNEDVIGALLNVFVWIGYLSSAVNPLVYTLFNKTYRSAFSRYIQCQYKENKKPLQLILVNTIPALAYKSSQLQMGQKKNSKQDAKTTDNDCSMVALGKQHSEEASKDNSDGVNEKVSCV
Gonadotropin-releasing hormone receptor (Homo sapiens), sequence (P30968 whole entry, looked up): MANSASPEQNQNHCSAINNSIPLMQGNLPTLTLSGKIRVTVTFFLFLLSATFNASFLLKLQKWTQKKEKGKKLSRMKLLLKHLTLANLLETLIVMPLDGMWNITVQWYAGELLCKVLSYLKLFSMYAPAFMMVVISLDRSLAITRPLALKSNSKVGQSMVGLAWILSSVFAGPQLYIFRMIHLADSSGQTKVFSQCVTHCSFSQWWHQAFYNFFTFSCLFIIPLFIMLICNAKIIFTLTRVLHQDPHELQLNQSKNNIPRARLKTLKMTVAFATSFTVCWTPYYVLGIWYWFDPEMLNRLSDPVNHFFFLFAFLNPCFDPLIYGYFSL
D(2) dopamine receptor (Homo sapiens), sequence (P14416 whole entry, looked up): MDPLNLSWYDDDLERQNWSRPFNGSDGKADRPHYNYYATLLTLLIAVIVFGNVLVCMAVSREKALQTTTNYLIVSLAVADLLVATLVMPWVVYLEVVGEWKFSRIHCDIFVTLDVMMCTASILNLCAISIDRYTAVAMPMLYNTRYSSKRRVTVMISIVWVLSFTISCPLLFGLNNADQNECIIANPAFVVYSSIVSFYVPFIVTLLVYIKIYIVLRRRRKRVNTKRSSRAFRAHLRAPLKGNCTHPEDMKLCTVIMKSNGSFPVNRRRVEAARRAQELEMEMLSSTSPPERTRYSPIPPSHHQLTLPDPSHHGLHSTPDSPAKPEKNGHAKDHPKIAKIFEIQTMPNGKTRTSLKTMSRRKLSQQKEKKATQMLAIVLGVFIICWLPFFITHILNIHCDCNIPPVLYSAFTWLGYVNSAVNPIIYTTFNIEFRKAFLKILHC
KiSS-1 receptor (Homo sapiens), sequence (Q969F8 whole entry, looked up): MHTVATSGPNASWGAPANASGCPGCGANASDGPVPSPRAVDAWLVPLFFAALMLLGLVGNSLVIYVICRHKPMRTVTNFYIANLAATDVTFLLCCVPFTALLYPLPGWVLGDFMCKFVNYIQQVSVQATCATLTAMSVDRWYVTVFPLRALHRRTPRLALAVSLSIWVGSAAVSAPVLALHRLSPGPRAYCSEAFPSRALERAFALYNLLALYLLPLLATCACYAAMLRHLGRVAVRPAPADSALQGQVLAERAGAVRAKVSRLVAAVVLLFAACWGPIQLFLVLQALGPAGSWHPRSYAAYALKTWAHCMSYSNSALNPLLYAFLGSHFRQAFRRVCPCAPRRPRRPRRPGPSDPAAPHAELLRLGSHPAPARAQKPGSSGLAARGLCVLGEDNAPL
Beta-2 adrenergic receptor (Homo sapiens), sequence (P07550 whole entry, looked up): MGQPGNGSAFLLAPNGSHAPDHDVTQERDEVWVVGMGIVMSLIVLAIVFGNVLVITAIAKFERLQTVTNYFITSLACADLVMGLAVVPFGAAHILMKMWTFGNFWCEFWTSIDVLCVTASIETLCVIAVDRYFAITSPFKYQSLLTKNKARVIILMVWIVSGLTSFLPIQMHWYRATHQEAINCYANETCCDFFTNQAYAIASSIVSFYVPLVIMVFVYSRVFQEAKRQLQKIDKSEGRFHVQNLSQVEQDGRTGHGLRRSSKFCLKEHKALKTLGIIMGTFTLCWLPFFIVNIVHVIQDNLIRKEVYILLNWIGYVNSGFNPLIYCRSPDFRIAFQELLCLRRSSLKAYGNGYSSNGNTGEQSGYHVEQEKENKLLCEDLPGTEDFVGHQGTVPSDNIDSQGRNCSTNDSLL
Muscarinic acetylcholine receptor M1 (Homo sapiens), sequence (P11229 whole entry, looked up): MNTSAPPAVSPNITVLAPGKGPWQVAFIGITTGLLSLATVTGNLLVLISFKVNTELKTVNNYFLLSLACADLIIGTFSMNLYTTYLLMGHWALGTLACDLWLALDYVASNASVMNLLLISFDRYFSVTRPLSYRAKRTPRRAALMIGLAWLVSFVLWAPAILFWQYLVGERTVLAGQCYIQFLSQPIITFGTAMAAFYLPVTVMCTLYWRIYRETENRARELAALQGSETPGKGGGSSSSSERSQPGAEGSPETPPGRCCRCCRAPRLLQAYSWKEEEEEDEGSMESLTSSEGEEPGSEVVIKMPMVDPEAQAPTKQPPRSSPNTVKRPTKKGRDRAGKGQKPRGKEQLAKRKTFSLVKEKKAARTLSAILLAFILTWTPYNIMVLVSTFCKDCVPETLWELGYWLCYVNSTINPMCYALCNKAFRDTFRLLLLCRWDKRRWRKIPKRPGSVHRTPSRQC

With `CCCC[n+]1cccc(C)c1`, the Potency entry in [1], in test [2], in test [3], in test [4], in test [5] and in test [6] was “inactive” each time. Further, the Potency result in [7], in [8], in test [9], in [10], in [11] and in test [12] was “inactive” each time. Further, the Potency entry in test [13], in test [14], in test [15], in test [16] and in test [17] was “inactive” throughout.
As to `CC(=O)C1CCOC1=O` (configuration not stated), the Potency entry in test [1], in [3], in [18], in test [4], in test [5] and in test [6] was “inactive” throughout. The Potency entry in [7], in test [8], in test [9], in test [10], in [11] and in test [12] was “inactive” each time. In addition, the Potency entry in test [13], in test [19], in [14], in test [15], in [16] and in test [17] was “inactive” in each case. Moreover, the Potency result in test [20] was “inactive”.
Take `ClC(Cl)=C(c1ccc(Cl)cc1)c1ccc(Cl)cc1`: in [1], the Potency was 39.5 µM (active). Further, the Potency result in test [2], in [18], in [4], in test [5], in test [6] and in [7] was “inactive” in each case. The Potency result in test [8], in test [9], in test [10], in [11], in test [12] and in [13] was “inactive” throughout. Also, the Potency entry in test [19], in [14], in [15], in test [16], in test [17] and in test [20] was “inactive” in each case.
`COC(=O)Nc1nc2ccccc2[nH]1`: the Potency result in test [1], in [2], in test [3], in test [4], in test [5] and in [6] was “inactive” in each case. Besides, the Potency result in [7], in [10], in test [11], in [12], in test [13] and in test [19] was “inactive” throughout. The Potency entry in test [15], in test [16], in [17] and in [20] was “inactive” throughout. Further, in test [9], the Potency was 9.13 µM (active).
For `C=C(C#N)CCC#N`, the Potency result in [1], in [2], in test [3], in test [4], in [5] and in test [6] was “inactive” throughout. Moreover, the Potency result in test [7], in [9], in test [10], in [11], in test [12] and in test [13] was “inactive” in each case. Also, the Potency result in test [19], in [14], in test [15], in [17] and in [20] was “inactive” each time.
`O=[N+]([O-])c1ccc([As](=O)(O)O)cc1`: the Potency result in test [1], in [2], in test [3], in test [4], in [5] and in test [6] was “inactive” each time. The Potency entry in [7], in test [8], in test [10], in test [11], in [12] and in [13] was “inactive” in each case. Moreover, the Potency entry in test [19], in [14], in [16] and in test [17] was “inactive” in each case.
As to `COC(=O)Nc1cccc(OC(=O)Nc2cccc(C)c2)c1`, the Potency result in [2], in test [3], in [18], in [4], in test [5] and in test [6] was “inactive” in each case. Further, the Potency entry in test [7], in test [8], in test [9], in test [10], in test [11] and in [12] was “inactive” each time. The Potency result in test [13], in test [19], in [14], in test [15], in [16] and in test [17] was “inactive” throughout. Moreover, the Potency entry in [20] is “inactive”.
`COc1cc(-c2ccc(N)c(OC)c2)ccc1N`: the Potency entry in [1], in test [3], in test [18], in test [4], in [5] and in test [6] was “inactive” throughout. For the same compound, the Potency entry in [7], in [8], in [9], in test [10], in test [11] and in test [12] was “inactive” each time. Further, the Potency result in test [13], in [19], in test [17] and in test [20] was “inactive” each time.
In the case of `CC(C)(O)C(Cl)(Cl)Cl`, the Potency entry in test [2], in [3], in test [18], in test [4], in test [5] and in test [6] was “inactive” throughout. The Potency entry in test [7], in [8], in test [9], in [10], in test [11] and in test [12] was “inactive” each time. Also, the Potency entry in [13], in [19], in [14], in [15] and in test [17] was “inactive” throughout.
On to `Cc1cc(Cl)ccc1N`, for which the Potency result in test [2], in [3], in test [18], in test [6], in test [7] and in test [8] was “inactive” in each case. Further, the Potency result in test [10], in [11], in test [12], in [19], in test [14] and in [15] was “inactive” in each case. Besides, the Potency result in [16], in [17] and in test [20] was “inactive” in each case.
Turning to `CN(C)N=O`, the Potency entry in [2], in [3], in test [18], in test [5], in test [6] and in test [7] was “inactive” each time. The Potency result in test [8], in test [9], in test [10], in test [11], in test [12] and in test [13] was “inactive” in each case. Besides, the Potency entry in test [19], in test [14], in test [15], in test [16], in test [17] and in test [20] was “inactive” in each case.
On to `O=C(O)COc1ccc(Cl)cc1Cl`, for which the Potency entry in [2], in test [3], in test [18], in [4], in test [5] and in [6] was “inactive” each time. Also, the Potency entry in [7], in [8], in test [9], in test [11], in [12] and in test [13] was “inactive” in each case. Besides, the Potency entry in test [14], in test [15], in test [16], in test [17] and in test [20] was “inactive” throughout.
